Experimental findings from PMC7862700, “An all-to-all approach to the identification of sequence-specific readers for epigenetic DNA modifications on cytosine” are described below.

Holding throughout (assay): DAPPL (digital affinity profiling via proximity ligation, sequencing); 10 mM Tris-HCl pH 7.5, 50 mM NaCl, 1 mM DTT, 4% glycerol, room temperature, 30 min; GST-TFs on glutathione beads, 16-mer random dsDNA library, 0.1% formaldehyde crosslink after washing; high values mean tight binding
For one assay, the target named is T1, FEV (Homo sapiens, UniProt Q99581 1-238).
T1 sequence: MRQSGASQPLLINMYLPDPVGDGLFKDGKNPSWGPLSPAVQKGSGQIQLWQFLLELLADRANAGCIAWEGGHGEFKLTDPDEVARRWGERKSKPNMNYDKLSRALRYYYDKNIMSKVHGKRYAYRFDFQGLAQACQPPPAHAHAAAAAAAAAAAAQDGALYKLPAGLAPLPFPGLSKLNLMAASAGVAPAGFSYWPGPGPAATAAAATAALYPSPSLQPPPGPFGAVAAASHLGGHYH
The settings on record: protein: recombinant; tags: N-terminal GST; dsDNA, one strand shown. In short, it runs like this:
(§1)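 Binding signal is defined as a hexamer's read frequency for one factor over its frequency for the tag-only sample. To obtain reads, GST-fused human transcription factors were expressed in yeast, captured on glutathione beads, barcoded with DNA and pooled with that sample. Pools met 200 nmole of a 16-mer random double-stranded DNA library in Tris/NaCl/DTT/glycerol buffer for 30 min at room temperature before washing, 0.1% formaldehyde crosslinking, proximity ligation (BsaI/T4 ligase, 1 h, 37 °C), PCR and Illumina NextSeq500 sequencing.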

Another assay has as its target ETV5 (Homo sapiens, UniProt P41161 1-510). The settings on record: protein: recombinant; tags: N-terminal GST; dsDNA, one strand shown. The method, boiled down:
as §1

Another assay has as its target HSF1 (Homo sapiens, UniProt Q00613 1-529). The settings on record: protein: recombinant; tags: N-terminal GST; chain copies: 3; dsDNA, one strand shown. In short, it runs like this: as §1
The target in a further assay is T2, SPIC (Homo sapiens, UniProt Q8N5J4 1-248).
T2 sequence: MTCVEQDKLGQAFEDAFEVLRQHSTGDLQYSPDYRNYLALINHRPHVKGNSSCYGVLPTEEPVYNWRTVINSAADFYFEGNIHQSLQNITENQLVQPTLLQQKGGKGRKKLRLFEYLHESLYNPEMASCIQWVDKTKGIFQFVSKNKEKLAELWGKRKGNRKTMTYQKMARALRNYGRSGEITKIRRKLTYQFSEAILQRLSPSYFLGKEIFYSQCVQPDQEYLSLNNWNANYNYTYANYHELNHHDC
The settings on record: protein: recombinant; tags: N-terminal GST; dsDNA, one strand shown. The method, boiled down: as §1

For the next assay, the target named is ELF4 (Homo sapiens, UniProt Q99607 1-663). As to conditions: protein: recombinant; tags: N-terminal GST; dsDNA, one strand shown. The method, boiled down: as §1
Chain of ELF4 (Q99607 whole entry): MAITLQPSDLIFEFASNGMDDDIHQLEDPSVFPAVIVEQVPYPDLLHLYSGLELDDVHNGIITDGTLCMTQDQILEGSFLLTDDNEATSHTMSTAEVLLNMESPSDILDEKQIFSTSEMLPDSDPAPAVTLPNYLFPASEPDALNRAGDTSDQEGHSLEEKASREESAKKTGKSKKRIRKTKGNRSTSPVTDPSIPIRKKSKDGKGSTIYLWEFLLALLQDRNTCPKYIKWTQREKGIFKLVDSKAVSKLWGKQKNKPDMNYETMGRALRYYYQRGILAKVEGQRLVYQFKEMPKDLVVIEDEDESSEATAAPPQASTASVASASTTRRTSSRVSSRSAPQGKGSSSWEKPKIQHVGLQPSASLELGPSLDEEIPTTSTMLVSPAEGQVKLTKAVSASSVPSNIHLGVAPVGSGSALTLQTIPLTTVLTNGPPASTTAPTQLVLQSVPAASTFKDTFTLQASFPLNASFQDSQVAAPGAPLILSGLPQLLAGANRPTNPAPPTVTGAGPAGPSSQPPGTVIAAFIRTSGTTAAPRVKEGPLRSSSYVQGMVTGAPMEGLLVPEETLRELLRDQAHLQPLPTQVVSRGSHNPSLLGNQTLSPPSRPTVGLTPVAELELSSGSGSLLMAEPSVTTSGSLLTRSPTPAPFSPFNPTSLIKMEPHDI
The target in the next assay is T3, ELK4 (Homo sapiens, UniProt P28324-2 1-405).
T3 sequence: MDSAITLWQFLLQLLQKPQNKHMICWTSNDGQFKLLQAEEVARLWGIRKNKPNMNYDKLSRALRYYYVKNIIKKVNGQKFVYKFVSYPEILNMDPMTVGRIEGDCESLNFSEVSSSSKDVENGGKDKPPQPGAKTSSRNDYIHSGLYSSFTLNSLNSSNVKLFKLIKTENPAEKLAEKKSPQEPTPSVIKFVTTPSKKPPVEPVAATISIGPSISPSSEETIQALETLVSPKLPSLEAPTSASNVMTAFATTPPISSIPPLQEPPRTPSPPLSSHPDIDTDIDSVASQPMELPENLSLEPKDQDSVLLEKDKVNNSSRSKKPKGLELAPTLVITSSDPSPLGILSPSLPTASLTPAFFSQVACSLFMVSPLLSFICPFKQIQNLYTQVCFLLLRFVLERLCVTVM
The settings on record: protein: recombinant; tags: N-terminal GST; dsDNA, one strand shown. In short, it runs like this:
as §1

The target of a further assay is T4, ETV2 (Homo sapiens, UniProt O00321 1-342).
T4 sequence: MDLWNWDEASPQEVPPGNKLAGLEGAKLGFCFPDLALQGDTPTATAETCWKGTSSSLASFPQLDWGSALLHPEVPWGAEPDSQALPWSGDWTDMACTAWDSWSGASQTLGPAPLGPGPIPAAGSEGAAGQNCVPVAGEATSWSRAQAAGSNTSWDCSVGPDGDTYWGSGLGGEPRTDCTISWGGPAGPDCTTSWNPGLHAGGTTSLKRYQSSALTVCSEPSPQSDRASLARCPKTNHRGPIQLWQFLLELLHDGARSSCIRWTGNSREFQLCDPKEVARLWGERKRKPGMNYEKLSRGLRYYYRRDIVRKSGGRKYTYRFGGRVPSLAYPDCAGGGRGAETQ
The settings on record: protein: recombinant; tags: N-terminal GST; dsDNA, one strand shown. The method, boiled down: as §1

A further assay has as its target T5, ELF3 (Homo sapiens, UniProt P78545 1-371).
T5 sequence: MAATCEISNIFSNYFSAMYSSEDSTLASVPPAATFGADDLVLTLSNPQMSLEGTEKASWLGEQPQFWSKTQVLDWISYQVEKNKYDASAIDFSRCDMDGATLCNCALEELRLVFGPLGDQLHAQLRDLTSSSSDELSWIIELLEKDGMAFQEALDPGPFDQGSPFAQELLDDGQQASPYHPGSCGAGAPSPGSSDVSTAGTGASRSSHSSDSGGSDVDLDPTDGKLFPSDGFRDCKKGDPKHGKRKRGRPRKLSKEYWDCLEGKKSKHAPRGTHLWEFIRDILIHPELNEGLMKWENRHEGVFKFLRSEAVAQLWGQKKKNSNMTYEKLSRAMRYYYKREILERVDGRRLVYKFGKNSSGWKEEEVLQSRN
As to conditions: protein: recombinant; tags: N-terminal GST; dsDNA, one strand shown. In short, it runs like this:
as §1

Another assay addresses CRX (Homo sapiens, UniProt O43186 1-299). As to conditions: protein: recombinant; tags: N-terminal GST; dsDNA, one strand shown. In short, it runs like this: as §1
In the next assay the target is ETV1 (Homo sapiens, UniProt P50549 1-477). As to conditions: protein: recombinant; tags: N-terminal GST; dsDNA, one strand shown. In short, it runs like this: as §1
Chain of ETV1 (P50549 whole entry): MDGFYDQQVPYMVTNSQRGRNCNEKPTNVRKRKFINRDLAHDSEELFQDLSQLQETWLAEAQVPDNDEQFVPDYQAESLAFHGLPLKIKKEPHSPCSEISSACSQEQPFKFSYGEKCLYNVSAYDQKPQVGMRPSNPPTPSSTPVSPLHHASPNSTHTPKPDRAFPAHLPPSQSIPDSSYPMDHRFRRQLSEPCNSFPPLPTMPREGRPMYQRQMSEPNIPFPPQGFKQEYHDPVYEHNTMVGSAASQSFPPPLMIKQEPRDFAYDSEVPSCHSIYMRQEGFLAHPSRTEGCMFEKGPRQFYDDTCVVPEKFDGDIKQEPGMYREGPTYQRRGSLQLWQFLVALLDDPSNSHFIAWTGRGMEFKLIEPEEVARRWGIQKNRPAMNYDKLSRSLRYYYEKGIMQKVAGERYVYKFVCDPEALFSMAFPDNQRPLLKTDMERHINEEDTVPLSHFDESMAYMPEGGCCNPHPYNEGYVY
The target in a further assay is T6, ERF (Homo sapiens, UniProt P50548 1-548).
T6 sequence: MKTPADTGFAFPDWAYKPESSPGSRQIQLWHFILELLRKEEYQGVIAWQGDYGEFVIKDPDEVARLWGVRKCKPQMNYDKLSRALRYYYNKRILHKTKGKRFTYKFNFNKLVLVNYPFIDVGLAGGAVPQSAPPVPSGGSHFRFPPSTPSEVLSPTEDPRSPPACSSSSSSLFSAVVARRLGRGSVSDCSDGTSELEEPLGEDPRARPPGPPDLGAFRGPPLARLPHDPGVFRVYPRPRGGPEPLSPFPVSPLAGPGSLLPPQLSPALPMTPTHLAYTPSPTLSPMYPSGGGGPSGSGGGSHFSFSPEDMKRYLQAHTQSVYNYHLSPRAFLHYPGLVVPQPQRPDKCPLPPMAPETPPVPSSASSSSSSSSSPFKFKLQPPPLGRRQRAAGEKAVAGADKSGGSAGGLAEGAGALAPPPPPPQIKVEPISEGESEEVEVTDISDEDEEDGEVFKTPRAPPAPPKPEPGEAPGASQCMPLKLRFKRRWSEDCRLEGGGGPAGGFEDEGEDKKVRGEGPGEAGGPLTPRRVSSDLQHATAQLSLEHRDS
The settings on record: protein: recombinant; tags: N-terminal GST; dsDNA, one strand shown. The method, boiled down:
as §1

A further assay deals with T7, ETV3L (Homo sapiens, UniProt Q6ZN32 1-361).
T7 sequence: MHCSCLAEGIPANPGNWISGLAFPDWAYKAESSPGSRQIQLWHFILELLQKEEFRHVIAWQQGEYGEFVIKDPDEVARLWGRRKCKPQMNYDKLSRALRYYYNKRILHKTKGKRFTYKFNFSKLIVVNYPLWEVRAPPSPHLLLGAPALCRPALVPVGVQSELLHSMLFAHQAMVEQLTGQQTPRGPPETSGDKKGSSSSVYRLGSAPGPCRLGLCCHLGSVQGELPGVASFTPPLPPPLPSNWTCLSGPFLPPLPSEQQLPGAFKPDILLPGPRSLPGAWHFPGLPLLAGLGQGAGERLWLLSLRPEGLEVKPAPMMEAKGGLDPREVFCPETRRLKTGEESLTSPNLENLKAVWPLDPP
The settings on record: protein: recombinant; tags: N-terminal GST; dsDNA, one strand shown. The method, boiled down:
as §1

A further assay addresses T8, ETS2 (Homo sapiens, UniProt P15036 1-469).
T8 sequence: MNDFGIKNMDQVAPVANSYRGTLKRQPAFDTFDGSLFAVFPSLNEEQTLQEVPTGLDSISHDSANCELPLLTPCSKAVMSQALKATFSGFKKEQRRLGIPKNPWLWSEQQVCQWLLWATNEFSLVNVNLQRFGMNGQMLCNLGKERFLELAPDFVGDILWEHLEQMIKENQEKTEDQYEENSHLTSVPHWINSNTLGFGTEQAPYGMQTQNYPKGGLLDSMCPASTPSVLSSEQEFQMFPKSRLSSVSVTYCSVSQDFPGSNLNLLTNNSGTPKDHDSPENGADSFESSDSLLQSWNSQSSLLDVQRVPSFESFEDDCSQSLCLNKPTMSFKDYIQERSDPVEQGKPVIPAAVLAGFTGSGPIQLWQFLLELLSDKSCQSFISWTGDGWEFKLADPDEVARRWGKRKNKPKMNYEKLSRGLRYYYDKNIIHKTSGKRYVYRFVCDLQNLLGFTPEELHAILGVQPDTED
The settings on record: protein: recombinant; tags: N-terminal GST; dsDNA, one strand shown. The method, boiled down: as §1

A further assay deals with T9, SPDEF (Homo sapiens, UniProt O95238 1-335).
T9 sequence: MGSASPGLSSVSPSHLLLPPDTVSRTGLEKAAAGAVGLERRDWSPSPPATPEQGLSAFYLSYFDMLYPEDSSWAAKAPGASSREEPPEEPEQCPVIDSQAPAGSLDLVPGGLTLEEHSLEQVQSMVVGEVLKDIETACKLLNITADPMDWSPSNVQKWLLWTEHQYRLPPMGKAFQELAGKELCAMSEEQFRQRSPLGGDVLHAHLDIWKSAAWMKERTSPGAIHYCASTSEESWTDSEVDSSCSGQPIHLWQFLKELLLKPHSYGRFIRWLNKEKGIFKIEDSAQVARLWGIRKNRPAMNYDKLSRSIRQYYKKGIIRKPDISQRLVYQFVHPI
As to conditions: protein: recombinant; tags: N-terminal GST; dsDNA, one strand shown. In short, it runs like this: as §1

A further assay addresses T10, ETV7 (Homo sapiens, UniProt Q9Y603 1-341).
T10 sequence: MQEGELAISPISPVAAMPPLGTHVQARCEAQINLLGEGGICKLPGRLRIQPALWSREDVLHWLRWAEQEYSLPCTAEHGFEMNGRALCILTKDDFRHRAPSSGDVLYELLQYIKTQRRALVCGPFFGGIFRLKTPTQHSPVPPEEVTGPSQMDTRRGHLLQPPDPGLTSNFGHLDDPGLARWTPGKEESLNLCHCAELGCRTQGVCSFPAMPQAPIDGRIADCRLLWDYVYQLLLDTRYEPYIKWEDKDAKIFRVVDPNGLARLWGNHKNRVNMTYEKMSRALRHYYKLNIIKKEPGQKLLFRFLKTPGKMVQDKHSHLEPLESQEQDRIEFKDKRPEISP
As to conditions: protein: recombinant; tags: N-terminal GST; dsDNA, one strand shown. The method, boiled down: as §1

The target in the next assay is T11, ELF5 (Homo sapiens, UniProt Q9UKW6-2 1-255).
T11 sequence: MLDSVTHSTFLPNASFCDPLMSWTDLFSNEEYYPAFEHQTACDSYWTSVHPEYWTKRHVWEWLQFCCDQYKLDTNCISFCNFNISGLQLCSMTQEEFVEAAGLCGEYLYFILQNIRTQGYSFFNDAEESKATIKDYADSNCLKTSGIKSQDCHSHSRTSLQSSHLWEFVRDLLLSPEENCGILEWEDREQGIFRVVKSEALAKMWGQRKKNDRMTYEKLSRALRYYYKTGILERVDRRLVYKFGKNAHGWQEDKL
As to conditions: protein: recombinant; tags: N-terminal GST; dsDNA, one strand shown. In short, it runs like this:
as §1

For a further assay, the target named is T12, ETV3 (Homo sapiens, UniProt P41162-2 1-143).
T12 sequence: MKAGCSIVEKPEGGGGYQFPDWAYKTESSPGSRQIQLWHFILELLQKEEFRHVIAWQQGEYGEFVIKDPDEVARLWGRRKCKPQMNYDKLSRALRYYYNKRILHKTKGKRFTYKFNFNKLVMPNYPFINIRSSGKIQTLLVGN
As to conditions: protein: recombinant; tags: N-terminal GST; dsDNA, one strand shown. In short, it runs like this:
as §1

The target of the next assay is ETV6 (Homo sapiens, UniProt P41212 1-452). The settings on record: protein: recombinant; tags: N-terminal GST; dsDNA, one strand shown. The method, boiled down:
as §1

Chain of HSF1 (Q00613 whole entry): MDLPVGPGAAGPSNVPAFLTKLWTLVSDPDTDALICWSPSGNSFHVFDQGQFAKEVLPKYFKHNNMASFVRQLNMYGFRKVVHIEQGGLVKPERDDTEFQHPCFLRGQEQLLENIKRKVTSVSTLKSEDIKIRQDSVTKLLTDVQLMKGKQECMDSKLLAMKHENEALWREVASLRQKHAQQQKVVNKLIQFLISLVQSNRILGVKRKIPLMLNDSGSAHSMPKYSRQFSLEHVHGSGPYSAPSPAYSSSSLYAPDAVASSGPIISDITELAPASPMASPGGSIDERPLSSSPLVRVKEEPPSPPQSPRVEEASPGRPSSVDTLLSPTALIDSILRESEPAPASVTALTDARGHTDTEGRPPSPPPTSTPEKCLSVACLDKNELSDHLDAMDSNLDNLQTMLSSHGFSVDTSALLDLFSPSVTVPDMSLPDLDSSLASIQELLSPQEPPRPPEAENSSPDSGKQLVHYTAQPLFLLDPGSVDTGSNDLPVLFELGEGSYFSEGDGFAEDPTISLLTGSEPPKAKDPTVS
Chain of CRX (O43186 whole entry): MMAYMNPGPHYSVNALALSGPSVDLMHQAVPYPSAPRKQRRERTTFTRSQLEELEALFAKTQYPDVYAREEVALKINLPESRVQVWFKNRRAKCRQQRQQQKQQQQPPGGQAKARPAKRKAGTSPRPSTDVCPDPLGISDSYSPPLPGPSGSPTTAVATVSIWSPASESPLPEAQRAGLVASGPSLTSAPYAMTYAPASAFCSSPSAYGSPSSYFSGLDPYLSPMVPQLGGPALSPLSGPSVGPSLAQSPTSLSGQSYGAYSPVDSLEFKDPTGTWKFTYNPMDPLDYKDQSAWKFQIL
Chain of ETV5 (P41161 whole entry): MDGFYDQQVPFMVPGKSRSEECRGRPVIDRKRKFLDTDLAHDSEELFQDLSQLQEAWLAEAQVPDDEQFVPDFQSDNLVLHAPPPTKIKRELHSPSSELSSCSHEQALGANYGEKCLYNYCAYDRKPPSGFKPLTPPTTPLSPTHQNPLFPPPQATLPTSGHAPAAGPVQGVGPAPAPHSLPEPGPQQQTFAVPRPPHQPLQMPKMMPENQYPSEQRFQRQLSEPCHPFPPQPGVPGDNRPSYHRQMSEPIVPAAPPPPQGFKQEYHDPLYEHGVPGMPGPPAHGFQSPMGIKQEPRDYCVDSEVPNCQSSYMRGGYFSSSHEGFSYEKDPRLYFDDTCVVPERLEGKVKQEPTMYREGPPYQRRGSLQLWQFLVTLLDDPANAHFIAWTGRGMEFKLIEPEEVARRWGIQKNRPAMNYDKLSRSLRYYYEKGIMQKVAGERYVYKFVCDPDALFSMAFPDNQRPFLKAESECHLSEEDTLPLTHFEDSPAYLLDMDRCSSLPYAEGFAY
Chain of ETV6 (P41212 whole entry): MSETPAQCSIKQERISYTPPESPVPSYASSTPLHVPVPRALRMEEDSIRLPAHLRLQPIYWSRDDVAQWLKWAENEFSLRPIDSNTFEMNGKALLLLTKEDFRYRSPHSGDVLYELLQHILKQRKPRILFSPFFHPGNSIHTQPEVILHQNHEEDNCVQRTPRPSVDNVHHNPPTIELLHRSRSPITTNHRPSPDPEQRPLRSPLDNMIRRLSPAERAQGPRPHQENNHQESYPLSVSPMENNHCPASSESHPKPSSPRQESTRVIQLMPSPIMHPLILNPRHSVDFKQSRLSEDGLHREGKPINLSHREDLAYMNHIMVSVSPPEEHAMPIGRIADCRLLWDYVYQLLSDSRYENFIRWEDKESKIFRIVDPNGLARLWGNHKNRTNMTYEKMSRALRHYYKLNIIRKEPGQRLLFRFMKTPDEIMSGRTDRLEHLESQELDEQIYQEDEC

For the sequence AACTCG, the binding signal in the assay with FEV is 1.32 fold enrichment (6-mer frequency, TF over GST control); with ETV5 it was 1.29 fold enrichment (6-mer frequency, TF over GST control); in the assay with HSF1 it was 1.4 fold enrichment (6-mer frequency, TF over GST control); with SPIC, 1.58 fold enrichment (6-mer frequency, TF over GST control); in the assay with ELF4 it was 1.37 fold enrichment (6-mer frequency, TF over GST control); with ELK4 it was 1.29 fold enrichment (6-mer frequency, TF over GST control). The binding signal was 1.37 fold enrichment (6-mer frequency, TF over GST control) with ETV2; 1.29 fold enrichment (6-mer frequency, TF over GST control) with ELF3; 1.3 fold enrichment (6-mer frequency, TF over GST control) with CRX; 1.3 fold enrichment (6-mer frequency, TF over GST control) with ETV1; 1.44 fold enrichment (6-mer frequency, TF over GST control) in the assay with ERF; 1.43 fold enrichment (6-mer frequency, TF over GST control) with ETV3L. In addition, the binding signal was 1.31 fold enrichment (6-mer frequency, TF over GST control) with ETS2; 1.31 fold enrichment (6-mer frequency, TF over GST control) with SPDEF; 1.33 fold enrichment (6-mer frequency, TF over GST control) with ETV7; 1.35 fold enrichment (6-mer frequency, TF over GST control) with ELF5; 1.4 fold enrichment (6-mer frequency, TF over GST control) with ETV3; 1.33 fold enrichment (6-mer frequency, TF over GST control) with ETV6.
